Shown are actives, neighbours in structure and some others; about 1.2% of the full set was active somewhere.
DNA Pol III inh: inhibitors of bacterial DNA polymerase III holoenzyme | reconstituted DNA polymerase III holoenzyme replication, biochemical | Potency, µM (highest dose often 57.1 µM), inactives show at the top dose activity change, negative = inhibition | actives 0.25% (n = 71,000) | AID 603; further: potency means the concentration at half of the fitted maximal effect; on the % scale 0 is the no-effect control and ±100 the full control effect
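Reconstituted *E. coli* holoenzyme (0.35 nM Pol III, 1 nM beta, 154 nM SSB, 2 nM primase) was preincubated with compound for 15 min at RT. Synthesis on 1.4 nM ssM13Gori ran 35 min, then was stopped with PicoGreen/EDTA and read as dsDNA fluorescence.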
BRCT inh red: disrupts BRCA1 BRCT binding to phosphoprotein, red fluorophore readout; BRCT-phosphopeptide binding, red fluorescence polarization; Potency, µM (doses to about 76.9 µM), for the others: at the highest dose activity change, negative = inhibition, most hits filed as inhibitors; actives 0.03% (n = 75,000); P38398; further: on the % scale 0 is the no-effect control and ±100 the full control effect
Target sequence (P38398 whole entry, looked up): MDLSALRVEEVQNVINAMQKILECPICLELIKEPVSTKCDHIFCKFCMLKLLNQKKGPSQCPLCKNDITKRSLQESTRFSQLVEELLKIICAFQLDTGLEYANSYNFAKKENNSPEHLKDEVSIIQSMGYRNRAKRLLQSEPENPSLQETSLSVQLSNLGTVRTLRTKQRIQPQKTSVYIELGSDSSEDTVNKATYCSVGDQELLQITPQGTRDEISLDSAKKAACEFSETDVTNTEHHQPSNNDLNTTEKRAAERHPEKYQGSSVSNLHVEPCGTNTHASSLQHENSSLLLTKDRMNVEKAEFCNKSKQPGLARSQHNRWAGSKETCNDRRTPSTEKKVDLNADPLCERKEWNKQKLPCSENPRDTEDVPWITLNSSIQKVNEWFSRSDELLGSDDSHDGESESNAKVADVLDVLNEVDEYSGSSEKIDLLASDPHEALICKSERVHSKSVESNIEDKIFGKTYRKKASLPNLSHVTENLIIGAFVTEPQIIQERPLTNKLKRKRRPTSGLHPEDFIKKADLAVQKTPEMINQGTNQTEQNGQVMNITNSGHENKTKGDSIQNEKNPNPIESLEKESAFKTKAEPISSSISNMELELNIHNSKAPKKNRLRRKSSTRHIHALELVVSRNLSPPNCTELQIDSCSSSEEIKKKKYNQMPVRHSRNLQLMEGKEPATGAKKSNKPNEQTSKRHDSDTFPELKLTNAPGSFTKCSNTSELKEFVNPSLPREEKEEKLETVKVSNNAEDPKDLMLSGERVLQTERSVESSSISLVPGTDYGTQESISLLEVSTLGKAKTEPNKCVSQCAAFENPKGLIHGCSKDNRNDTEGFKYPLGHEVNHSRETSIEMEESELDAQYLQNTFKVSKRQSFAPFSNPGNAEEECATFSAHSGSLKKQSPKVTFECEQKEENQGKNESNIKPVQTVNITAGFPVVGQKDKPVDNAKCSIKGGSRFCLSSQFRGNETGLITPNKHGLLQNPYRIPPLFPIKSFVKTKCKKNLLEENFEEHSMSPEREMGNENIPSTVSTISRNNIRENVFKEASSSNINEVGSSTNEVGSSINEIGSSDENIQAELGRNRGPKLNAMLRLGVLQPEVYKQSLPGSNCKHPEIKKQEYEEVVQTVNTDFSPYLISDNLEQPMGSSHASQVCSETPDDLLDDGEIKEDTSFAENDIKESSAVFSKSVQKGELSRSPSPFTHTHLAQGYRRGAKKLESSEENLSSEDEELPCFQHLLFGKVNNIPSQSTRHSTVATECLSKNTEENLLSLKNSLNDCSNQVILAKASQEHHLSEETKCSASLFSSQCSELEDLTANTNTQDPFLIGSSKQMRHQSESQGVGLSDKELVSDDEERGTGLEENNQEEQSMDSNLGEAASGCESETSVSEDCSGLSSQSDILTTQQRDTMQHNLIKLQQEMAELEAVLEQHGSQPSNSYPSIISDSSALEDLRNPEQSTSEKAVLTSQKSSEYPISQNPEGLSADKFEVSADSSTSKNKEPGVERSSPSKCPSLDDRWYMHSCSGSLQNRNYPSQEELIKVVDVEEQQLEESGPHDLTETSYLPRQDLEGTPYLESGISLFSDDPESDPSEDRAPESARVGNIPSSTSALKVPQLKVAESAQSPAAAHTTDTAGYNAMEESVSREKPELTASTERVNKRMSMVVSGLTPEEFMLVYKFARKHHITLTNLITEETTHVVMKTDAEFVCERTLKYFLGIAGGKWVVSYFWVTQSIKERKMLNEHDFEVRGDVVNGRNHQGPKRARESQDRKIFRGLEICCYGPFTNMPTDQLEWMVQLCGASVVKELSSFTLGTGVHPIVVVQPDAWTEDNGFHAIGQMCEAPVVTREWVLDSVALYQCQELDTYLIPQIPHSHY
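Rhodamine-labelled pBACH1 10-mer (100 nM) bound to BRCT domain (100 nM) at pH 7.3; compounds incubated 12 min room temperature, polarization read. Free peptide defines full inhibition; unlabelled decapeptide titrated as control.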
TsaE inh: displaces an ADP probe from E. coli YjeE (TsaE). Potency, µM. purified YjeE enzyme, qHTS inhibition assay. actives 0.05% (n = 71,000). AID 605
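Purified YjeE (10 uM) with BODIPY Texas Red-labeled ADP probe (2 uM); compounds pin-transferred, 15 min at room temperature. Binding inhibition read as decreased fluorescence polarization; ADP titration as control.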
BRCT PPI green: BRCA1 BRCT-phosphoprotein interaction inhibition; P38398; BRCA1 BRCT-phosphopeptide binding, green fluorescence polarization; Potency, µM (highest dose often 76.9 µM), for inactives: at the highest dose activity change, negative = inhibition, usual class: inhibitors; actives 0.05% (n = 75,000); AID 875;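 further: potency means the concentration at half of the fitted maximal effect; plate controls were peptide without protein for full effect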
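Compounds were incubated for 12 min at room temperature with a complex of 100 nM fluorescein-tagged pBACH1 decapeptide and 250 nM His-tagged BRCT protein. Buffer was phosphate pH 7.3 with EDTA, DTT and Tween 20. Disruption of binding lowers the polarization signal.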
ERK AVP inh: blocks ERK signaling stimulated by vasopressin. actives 0.99% (n = 72,000). Potency, µM (highest dose often 57.5 µM), for inactives: at the highest dose activity, negative = inhibition, hits mostly inhibitors. HEK293-V1b, vasopressin-stimulated pERK AlphaScreen; further: potency means the concentration at half of the fitted maximal effect; on the % scale 0 is the no-effect control and ±100 the full control effect; nearly all actives have a fitted effect of over 55% in size
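Overnight-seeded V1b-HEK293 cells in 1% FBS got compound, then vasopressin (25 nM final, 5 min, 37C), then lysis buffer. AlphaScreen detection of phospho-ERK; activity normalized to basal and full-stimulation controls.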
Active calls of the source: *; i = inactive; ? = inconclusive; · = no result shown; [ ] = dose if it differs, or a comment. The call rests on the fitted dose curve; in most records, active means well fitted curve in the direction sought with a large enough effect; inconclusive means small, poorly fitted or top-dose-only effect, or another doubt; inactive means no such curve, though single readings can be large; an effect the other way counts as inactive or inconclusive.

SMILES | DNA Pol III inh | BRCT inh red | TsaE inh | BRCT PPI green | ERK AVP inh
CCNc1ncc2nc(C)c(=O)n(Cc3cccs3)c2n1 | -10% | 1% | i | 1% | 16µM*
N#CC(C#N)=c1ccc2c(c1)N1C3=C(CCCC3)CC3CCCCC31N=2 (stereo unspecified) | 4% | -3% | i | -1% | 2.5µM*
CC(=O)OCC1OC(c2ccccc2)C(OC(C)=O)C(OC(C)=O)C1OC(C)=O (stereo unspecified) | -5% | -1% | i | -1% | -31%
COc1ccccc1N1C(=O)N(C(C)=O)C2C1Nc1ccccc1N2C (stereo unspecified) | -3% | -7% | i | 6% | 25µM*
Cn1cccc1-c1nc2ccc(NC(=O)c3cccs3)cc2[nH]1 | 0% | 1% | i | 5% | 20µM*
O=C1OCCN1/N=C\c1ccc([N+](=O)[O-])o1 | -6%[25.6 µM] | 1%[34.4 µM] | i | -3%[34.4 µM] | -13%[25.7 µM]
Cc1ccccc1-c1cc(NCc2cccnc2)ncn1 | -2% | -2% | i | 0% | -9%
CCCSC1=N/C(=C\C=C\c2ccco2)C(=O)S1 | 1.3µM* | -30% | i | -10% | -29%
N#CCSc1nc2cc(C(=O)N3CCC(C(N)=O)CC3)ccc2c2nc3ccccc3n12 | -14% | 0% | i | 14% | 20µM*
COc1cccc2[nH]c3c(N4CCCCC4)ncnc3c12 | -2% | -2% | i | -3% | 20µM*
O=C(c1csnn1)N1CCC2(CC1)CCN(c1cccc(-c3ccccc3)c1)CC2 | 12% | -1% | i | -1% | 21%
Cc1ccc2nc(-c3ccc(NC(=O)c4ccc(N)cc4)c(S(=O)(=O)O)c3)sc2c1 | -10%[11.4 µM] | 0%[15.4 µM] | i | -1%[15.4 µM] | 26%[11.5 µM]
C[C@@]12C(=O)OC(=O)[C@@]1(C)[C@@H]1CC[C@@H]2O1 | -4% | 0% | i | -2% | 1%
O=C(Nc1ccc(C(=O)Nc2ccc(C(=O)Nc3ccc(S(=O)(=O)O)c4cc(S(=O)(=O)O)cc(S(=O)(=O)O)c34)cc2)cc1)Nc1ccc(C(=O)Nc2ccc(C(=O)Nc3ccc(S(=O)(=O)O)c4cc(S(=O)(=O)O)cc(S(=O)(=O)O)c34)cc2)cc1 | 32µM* | 56% | i | -8% | -21%
CCOC(=O)C1CCN(c2ncnc3c2[nH]c2cccc(OC)c23)CC1 | -6% | -1% | i | -5% | -21%
Oc1cccc(Nc2ccccc2)c1 | 4% | -1% | i | -2% | 2%
Cn1c(C(=O)N2CCCC(C(=O)NCCCSC3CCCCC3)C2)cc2sccc21 (stereo unspecified) | 5% | -1% | i | 0% | 16µM*
O=C1c2ccccc2-c2ccc(N(Cc3ccc(Br)cc3)Cc3ccc(Br)cc3)cc21 | -6%[11.4 µM] | 0%[15.4 µM] | i | -1%[15.4 µM] | 4µM*
C=C[C@@H]1CN2CC[C@@H]1C[C@@H]2[C@@H](O)c1ccnc2ccc(OC)cc12 | · | 1% | · | -2% | 5%
COc1cccc(-c2ccc3ncnc(NCc4cnc(C)cn4)c3c2)c1 | -1% | 1% | i | 4% | -8%
CN1CCN(c2ncc3nc(-c4cn(C)c5ccccc45)c(=O)n(-c4ccccc4)c3n2)CC1 | -12% | 1% | i | -1% | 15%
COc1ccc(O[C@H]2C=C[C@@H](c3ccccc3)O[C@H]2COC(=O)N2CCCCC2)cc1 | · | 1%[15.4 µM] | · | -1%[15.4 µM] | 13%[11.5 µM]
COc1cccc(NC(=O)CSc2nc3c(c(-c4ccco4)c2C#N)CCCC3)c1 | -8% | 0% | i | 1% | 7%
COc1ccc(-c2cc([C@H](O)[C@@H]3CCCCN3)c3ccccc3n2)cc1 | -10%[11.4 µM] | -1%[15.4 µM] | i | 1%[15.4 µM] | 35%[11.5 µM]
COc1ccc(CNc2cc(-c3ccccc3Cl)ncn2)c(OC)c1 | 1% | -1% | i | -2% | 16µM*
SMILES | DNA Pol III inh | BRCT inh red | TsaE inh | BRCT PPI green | ERK AVP inh
COC(=O)[C@@]1(Cc2ccccc2)[C@H]2c3cc(C(=O)N4CCCC4)n(CC4CC4)c3C[C@H]2CN1C(=O)c1ccccc1 | -10% | -1% | i | 0% | -15%
CCOC(=O)c1c(C)[nH]c(C)c1C(=O)COc1ccc(NC(=O)c2ccco2)cc1 | ? | -1% | i | 2% | 25µM*
COC(=O)C1=C(C)N(Cc2ccccc2)C2=C3C(=O)N(C)C(=O)C3[C@@](O)(C(=O)OC)C(=O)N2C1c1ccccc1 (stereo partly specified) | · | -1%[15.4 µM] | · | -1%[15.4 µM] | 1%[11.5 µM]
COc1ccccc1C1CC(=O)Nc2cc3c(cc21)OCCO3 (stereo unspecified) | -2% | 0% | i | 1% | 2%
C/C=C/C=C/C=O | -1% | -2% | i | -1% | -3%
C[C@@H]1OC(OC2CC[C@@]3(C)C(CC[C@@]4(C)C3CC=C3C5CC(C)(C)CC[C@]5(C(=O)OC5OCC(O)[C@@H](O)[C@@H]5OC5O[C@@H](C)[C@H](O[C@H]6OC(CO)C(O)C(O)C6O)C(O)C5O)C(O)C[C@@]34C)C2(C)C)C(O)C(O)[C@H]1OC1OCC(O)C(O)[C@H]1O (stereo partly specified) | · | 1% | · | 3% | 13µM*
O=C1c2cc([N+](=O)[O-])ccc2-c2ccc3c4ccc5c6c(ccc(c7ccc1c2c73)c64)C(=O)c1cc([N+](=O)[O-])ccc1-5 | 4µM* | -7%[15.4 µM] | i | -4%[15.4 µM] | -8%[11.5 µM]
O=S1(=O)C=C(Sc2nc3cc(Cl)ccc3o2)c2ccccc21 | -5% | 5% | i | 7% | 10µM*
O=C(/C=C/c1ccc(O)cc1)c1cccs1 | · | -1% | · | 11% | 16µM*
O=C(Nc1ccccc1C(=O)NCC1CCCO1)c1ccco1 (stereo unspecified) | -2% | -2% | i | -2% | -19%
C[C@@]12CCC(=O)C=C1CC[C@H]1[C@@H]2[C@@H](O)C[C@]2(C)[C@@H]1CC[C@@]2(O)C(=O)COC(=O)C1CCCC1 | -12%[11.4 µM] | -1%[15.4 µM] | i | 0%[15.4 µM] | 0%[11.5 µM]
COc1cc(/C=C\C(=O)CC(=O)/C=C\c2ccc(O)c(OC)c2)ccc1O | 70% | · | i | · | ·
C[C@@]12C(=O)OC(=O)[C@]1(C)[C@H]1CC[C@@H]2O1 | -5%[25.6 µM] | 0%[34.4 µM] | i | -2%[34.4 µM] | 5µM*
O=c1cc(-c2ccccc2)oc2c1ccc1ccccc12 | -9% | -2% | i | 1% | 32µM*
C=C(C)CC1(c2ccccc2)Oc2ccccc2-c2nc3cc(Cl)c(Cl)cc3nc21 (stereo unspecified) | · | 1%[15.4 µM] | · | -1%[15.4 µM] | 26%[11.5 µM]
N#CCCn1c(=O)c(-c2cccs2)nc2cnc(Nc3ccccc3)nc21 | 3% | 0% | i | -1% | 0%
N.N.O=C(O)C1(C(=O)O)CCC1.[Pt] | 7.9µM* | 1% | i | -2%[3.08 µM] | -6%
CCN1C(=O)c2cccc3c(S(=O)(=O)Nc4ncccc4C)ccc1c23 | -3% | 2% | i | -2% | 25µM*

Source: PubChem (National Center for Advancing Translational Sciences (NCATS))
